Test results: the OligoGym collection

What follows are sequences tested against ERCC8 (assay: pooled miR-30 sensor sort-seq; sequence = guide strand). Conditions: shRNA.
Also: reference of the scale not given here.

Point of comparison: TTGTAGTCTCATCATCATCAGG, sensor-assay potency score (higher = more potent) -1.16. Against it:
- TAAACTATACAGAAGTCTGTTT — higher, -0.703
- TTGACTGAAATACACAGCAGTC — higher, -0.992
- TTGAAAAAAACACAGTCTCATT — lower, -1.3
- TCTTTCAACATCTCTGTCTTTA — higher, 0.0508
- TAACTTTCCCATTATGAGCAGT — higher, -0.724
- TCTGTCTTTATTTAATTCCAGT — lower, -1.2
- TAATCAAACATCCTGATGCTCT — higher, -0.532
- TAGCTGTCAGGAATAGACCATA — higher, -0.945
- TTGTAATGTATTTGTATCCCAT — higher, -0.441
- TTCGATTATCTGTACCAACAGT — higher, -0.994
- TTGTTGTAGTCTCATCATCATC — lower, -1.65

What follows are sequences tested against ERG in the same assay as above. Conditions: shRNA.

Point of comparison: TGGAAGTCGAACTTGTAGGCGT, sensor-assay potency score (higher = more potent) 0.335. Against it:
- TGCTTCTACATACACTGTCTTT — lower, -1.13
- TTCTTTGGCACTTTGTCCTTAA — lower, -0.383
- TTACATTCCATTTTGATGGTGA — higher, 0.928
- TCTTGTCATAGTAGTAACGGAG — lower, -1.01
- TATTCGTGACATTTTTAGCATC — lower, -1.17
- TAAGACTTCAGTAACTCCCTCC — higher, 0.34
- TAAATCTGTGTTTCTAGCATGC — lower, 0.0224
- TTTCTTTGGCACTTTGTCCTTA — higher, 0.442
- TTCTGTAGTAAGACTTCAGTAA — lower, 0.212
- TTATCGTAGTTCATGTTGGGTT — lower, -0.512
- TAACAAGATGTTGACGTCTGGA — higher, 0.51
- TTTTGATTCATGTTCTCCGATA — lower, -0.485
- TTCTCCTCCATGTAGCTGCCGT — lower, -0.46
- TACATTTCTTAAGACCACTTTC — lower, -0.508
- TCATCTTGGAAGTCTGTCCATA — lower, -0.884
- TTCTTGTCATAGTAGTAACGGA — lower, -1.05
- TATTGCTTTAGTTTCATCCCAG — lower, -0.25
- TAGCATGCATTAACCGTGGAGA — lower, -0.638
- TTGAGACAGCCAATCCTGCTGA — lower, 0.276
- TAAAATGGCATTATAAACGGTA — lower, -0.0295
- TTTCTAGCATGCATTAACCGTG — lower, -0.322
- TAAGACTTCATGCTTCTACATA — lower, -1.33
- TTCTAGCATGCATTAACCGTGG — lower, -0.659

What follows are sequences tested against ERICH1 in the same assay as above. Conditions: shRNA.

Point of comparison: AATTGTATCATCTTCCTCGCTG, sensor-assay potency score (higher = more potent) 0.524. Against it:
- TTATGCTTCCTAATTCTTCTTC — lower, 0.311
- TTCTTTGATTTATGCTTCCTAA — lower, -1.05
- TATACATTTAACTTAACAGAAT — lower, -1.58
